Several values for one entry are separate records, joined by “and”; a condition that tells them apart may be missing. Equal entries are not always repeated. Inconclusive results are not listed. Activity calls are given as the source filed them. How the source made its calls: active means hit-call score of the fitted dose curve at least 0.9, where 1 is the maximum; inconclusive means response in the unintended direction; inactive means score below 0.9.
Experiment: TOX21_p53_BLA_p5_viability: Viability Assessment in the Tox21 HCT-116 p53 Agonism Beta-lactamase Assay, Phase 5 (AID 2283600)
From the text: TOX21_p53_BLA_p5 is a cell-based, single-readout assay that uses HCT116, a human intestinal cell line, […] in a 1536-well plate.TOX21_p53_BLA_p5_viability is an assay readout measuring cellular ATP content and detected with CellTiter-Glo Luciferase-coupled ATP quantitation.TOX21_p53_BLA_p5_viability used a type of viability reporter where loss-of-signal activity can be used to understand changes in the cell viability. Furthermore, this assay endpoint can be referred to as a secondary readout, because this assay has produced multiple assay endpoints where this one serves a viability function. To generalize the intended target to other relatable targets, this assay endpoint is annotated to the cell cycle intended target family, where the subfamily is cytotoxicity.
Thawing Method: Place 14 mL of pre-warmed thaw medium into a 15 mL of conical tub. Remove the vial of cells to be thawed from liquid nitrogen and thaw rapidly by placing at 37C in a water bath with gentle agitation for 1-2 minutes. Decontaminate the vial by wiping with 70% ethanol before opening in a biological safety cabinet. Transfer the vial contents drop-wise into 14 mL of thaw medium in a sterile 15-mL conical tub. Centrifuge cells at 900 rpm for 4 minutes and resuspend in thaw medium. Transfer contents to the T75 tissue culture flask containing Thaw Medium and place flask in a humidified 37C/5% CO2 incubator. Switch to growth medium at first passage.Propagation Method: Aspirate medium, rinse once in DPBS, add 0.25% Trypsin/EDTA and swirl to coat the cell evenly. Add an equal volume of Growth Medium to inactivate Trypsin after 2-3 minutes incubation at 37C. Centrifuge cells at 900 rpm for 4 minutes and resuspend in growth medium. Cell should be passage or fed at least twice a week.Assay Protocol: Harvest cells from culture in growth medium and resuspend in assay medium. 2.2 Dispense 4000 cells/5 uL/well into 1536-well black/clear bottom plates using a Multidrop dispenser. After the cells were incubated at 37C for 5 hours, 23 nL of compounds dissolved in DMSO were transferred to the assay plate by a PinTool resulting in a 217-fold dilution. Incubate the plates for 16 hours at 37C, 5% CO2. Add 1 uL of 6X LiveBLAzer FRET B/G (CCF4-AM) Substrate Mixture to each well using a BioRAPTR dispenser and incubate the plates at room temperature for 2 hours. Measure fluorescence intensity at 460 and 530 nm emission and 405 nm excitation by an Envision detector. Data is expressed as the ratio of 460nm/530nm emissions. Add 4 uL of Cell-titer Glo to each well using BioRAPTR and incubate the plates at room temperature for […]. For cell viability readout that measures cytotoxicity, 4 ul/well of CellTiter-Glo reagent was added into the assay plates using a Flying Reagent Dispenser. After 30 min incubation at room temperature, the luminescence intensity in the plates was measured using a ViewLux plate reader.

Question: For `c1ccc2c(c1)Oc1ccccc1O2`, which outcome is on record?
Answer: inactive

Question: With `CC(=Cc1ccccc1)[N+](=O)[O-]` as the compound, how does the outcome read?
Answer: inactive

Question: Which outcome does the source give for `CCOc1ccc(N)cc1` here?
Answer: inactive

Question: Which outcome does the source give for `COC(=O)c1cc(Oc2ccc(Cl)cc2Cl)ccc1[N+](=O)[O-]` here?
Answer: inactive

Question: Which outcome does the source give for `O=C(NC(=O)c1c(F)cccc1F)Nc1cc(Cl)c(F)c(Cl)c1F` here?
Answer: inactive

Question: With `CCOP(=S)(OCC)Oc1ccc(Cl)cc1Cl` as the compound, how does the outcome read?
Answer: inactive

Question: With `N#Cc1ccc(Cl)cc1` as the compound, how does the outcome read?
Answer: inactive

Question: Which AC50 does the source give for `CN(C)c1ccc(N=O)cc1` here?
Answer: 74.2 µM (active) and 79.4 µM (active)

Question: For `CCNc1nc(NCC)nc(SC)n1`, which outcome is on record?
Answer: inactive

Question: For `CCCCCCCCCCCCCl`, which outcome is on record?
Answer: inactive

Question: With `CCC[CH2][Sn]([Cl])([Cl])[CH2]CCC` as the compound, how does the AC50 read?
Answer: 2.75 µM (active) and 2.86 µM (active)

Question: With `CNC(=O)O/N=C/C(C)(C)S(C)(=O)=O` as the compound, how does the outcome read?
Answer: inactive

Question: With `O=C(NC(=O)c1c(F)cccc1F)Nc1cc(Cl)c(OC(F)(F)C(F)C(F)(F)F)cc1Cl` (stereo not given) as the compound, how does the outcome read?
Answer: inactive

Question: With `Cc1cc(C(C)(C)c2ccc(O)c(C)c2)ccc1O` as the compound, how does the outcome read?
Answer: inactive

Question: For `CS(=O)(=O)c1ccc(C(=O)C2C(=O)CCCC2=O)c(Cl)c1COCC(F)(F)F`, which outcome is on record?
Answer: inactive

Question: For `Cc1cc(-c2cc(C)c(N)c(C)c2)cc(C)c1N`, which outcome is on record?
Answer: inactive

Question: Which outcome does the source give for `COCCl` here?
Answer: inactive

Question: Which outcome does the source give for `Nc1ccc(Br)cc1` here?
Answer: inactive

Question: With `Cc1cc(SCc2sc(-c3ccc(C(F)(F)F)c(F)c3)nc2C)ccc1OCC(=O)O` as the compound, how does the AC50 read?
Answer: 40.6 µM (active)

Question: For `CC(C)CC(C)(c1ccc(O)cc1)c1ccc(O)cc1`, which AC50 is on record?
Answer: 71.2 µM (active) and 81.4 µM (active)

Question: For `O=[N+]([O-])c1c2ccccc2cc2ccccc12`, which outcome is on record?
Answer: inactive

Question: For `Nc1nc(N)nc(Cl)n1`, which outcome is on record?
Answer: inactive

Question: Which outcome does the source give for `CCOC(=O)C(SP(=S)(OC)OC)c1ccccc1` (stereo not given) here?
Answer: inactive

Question: For `CCCCCCCCCCCCBr`, which outcome is on record?
Answer: inactive

Question: For `O=C(Cc1ccccc1)OCCc1ccccc1`, which outcome is on record?
Answer: inactive

Question: With `Nc1ccc(-c2ccccc2)cc1` as the compound, how does the outcome read?
Answer: inactive

Question: Which outcome does the source give for `Clc1ccc(C(Cl)(Cl)Cl)cn1` here?
Answer: inactive

Question: For `CCN(N=O)C(N)=O`, which outcome is on record?
Answer: inactive

Question: With `c1ccc(-c2cccc(-c3ccccc3)c2)cc1` as the compound, how does the outcome read?
Answer: inactive

Question: Which outcome does the source give for `CC(C)[N+](=O)[O-]` here?
Answer: inactive

Question: With `OCCCCO` as the compound, how does the outcome read?
Answer: inactive

Question: Which outcome does the source give for `Cc1cc(Cl)ccc1OCCCC(=O)O` here?
Answer: inactive

Question: Which outcome does the source give for `O=C=Nc1ccc(Cl)cc1` here?
Answer: inactive

Question: For `C[C@H]1C(=O)O[C@@H]2CCN3CC=C(COC(=O)[C@](C)(O)[C@]1(C)O)[C@H]23`, which outcome is on record?
Answer: inactive

Question: Which outcome does the source give for `O=[N+]([O-])c1ccccc1O` here?
Answer: inactive

Question: For `CC(C)CP(=S)(S)CC(C)C`, which outcome is on record?
Answer: inactive

Question: For `CCC(C)(C#N)N=NC(C)(C#N)CC` (stereo not given), which outcome is on record?
Answer: inactive

Question: For `C[CH2][Hg][S]c1ccccc1C(=O)O`, which AC50 is on record?
Answer: 46.1 µM (active) and 7.05 µM (active)

Question: Which AC50 does the source give for `C=CC(=O)OCC(COC(=O)C=C)(COC(=O)C=C)COC(=O)C=C` here?
Answer: 21.3 µM (active)

Question: For `CCOP(=S)(OCC)SCSc1cc(Cl)ccc1Cl`, which outcome is on record?
Answer: inactive
